{"source": "paper PMC5540273", "about": "(PLoS ONE, 2017);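 also: KINOMEscan kinase panel screen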"}
{"tested_on": "MERTK", "conditions": "concentration: 1 μM, replicates: in singlicate; n = 1", "units": {"%Inh": "%"}}
{"compound": "CN1CCN(Cc2ccc(NC(=O)Nc3ccc(N(C)c4ccnc(Nc5ccc(CS(C)(=O)=O)cc5)n4)cc3)cc2)CC1.Cl", "note": "[GW827654]", "%Inh": 72}
{"compound": "COc1ccc(C)c(Nc2ccnc(Nc3ccc(-c4cnc[nH]4)cc3)n2)c1.Cl", "note": "[GW784041]", "%Inh": 7}
{"compound": "Cc1ccc(NC(=O)c2ccnc(N3CCCCC3)c2)cc1-c1ccc(C(=O)NCC2CC2)cc1", "note": "[GW775610]", "%Inh": 3}
{"compound": "CC(C)NCC(Cc1ccccc1)NC(=O)c1cc(Br)c(-c2ccnc3[nH]ccc23)s1.Cl.Cl", "note": "(stereo not drawn) [GSK1383281]", "%Inh": 39}
{"compound": "N#Cc1cnc2cc(-c3cnc(CNCCN4CCOCC4)s3)ccc2c1Nc1ccc(Oc2ccccc2)cc1", "note": "[GW664114]", "%Inh": 72}
{"compound": "O=C1NC(=O)C(c2ccccc2Cl)=C1Nc1cccc(Cl)c1", "note": "[SB-342409]", "%Inh": 1}
{"compound": "COc1cc(Nc2ccnc3cc(-c4ccncc4)ccc23)cc(OC)c1OC.Cl", "note": "[GW494610]", "%Inh": 13}
{"compound": "O=C(Nc1n[nH]c2nc(-c3cccc(O)c3)ccc12)C1CC1", "note": "[SB-711805]", "%Inh": 47}
{"compound": "COC(=O)Nc1nc2ccc(Oc3ccc(NC(=O)Nc4cc(C(F)(F)F)ccc4F)cc3)cc2[nH]1.Cl", "note": "[GW654607]", "%Inh": 98.5}
{"compound": "Cc1ccc(O)cc1Nc1ccnc2ccc(C(C)(C)C)cc12", "note": "[GW856805]", "%Inh": 46}
{"compound": "O=C(Nc1n[nH]c2nc(-c3ccccc3)ccc12)C1CC1", "note": "[SB-708999]", "%Inh": 27}
{"compound": "Fc1cc(Cl)ccc1Nc1ccnc2cc(-c3ccc(CN4CCOCC4)o3)ccc12", "note": "[GW560109]", "%Inh": 28}
{"compound": "Cc1ccc(Nc2ccnc(Nc3ccc(C)c(F)c3)n2)cc1O.Cl", "note": "[GW582868]", "%Inh": 38}
{"compound": "COc1ccc(NC(=O)c2ccoc2)cc1-c1ccc(C(=O)NCC2CC2)cc1", "note": "[GW810437]", "%Inh": 0}
{"compound": "Cn1cc(-c2cnc(N)c3c(-c4ccc5c(c4)CCN5C(=O)Cc4ccccc4)csc23)cn1", "note": "[GSK2593074]", "%Inh": 90}
{"compound": "Cc1ccc(NC(=O)c2ccc(Cl)c(Cl)c2)cc1-c1ccc(C(=O)Nc2ccncc2)cc1", "note": "[GSK1398460]", "%Inh": 36}
{"compound": "Cl.O=C(Nc1ccc(Oc2ccc3[nH]c(NC(=O)c4ccco4)nc3c2)cc1)Nc1cc(C(F)(F)F)ccc1F", "note": "[GW683134]", "%Inh": 99.6}
{"compound": "Nc1ncc(-c2cn[nH]c2)c2scc(-c3ccc4c(c3)CCN4C(=O)Cc3ccccc3)c12", "note": "[GSK2593067]", "%Inh": 73}
{"compound": "O=C(O)C(F)(F)F.O=c1[nH]ccc2nc(N[C@@H]3CCNC3)nc(Nc3ccc4c(c3)S(=O)(=O)CC4)c12", "note": "[GSK2181306]", "%Inh": 91.7}
{"compound": "COc1ccc(C2=C(Nc3cccc(O)c3)C(=O)NC2=O)cc1", "note": "[SB-390766]", "%Inh": 28}
{"compound": "CSc1ccc(NC2=C(c3ccc(Cl)cc3)C(=O)NC2=O)cc1", "note": "[SB-317658]", "%Inh": 0}
{"compound": "Cc1cccc(Nc2nc(N[C@H]3CCCC[C@H]3N)ncc2C(N)=O)c1.Cl", "note": "[GSK986310]", "%Inh": 64}
{"compound": "NCCC(NC(=O)c1cc(Br)c(-c2ccnc3[nH]ccc23)s1)c1ccccc1.O=C(O)C(F)(F)F.O=C(O)C(F)(F)F", "note": "(stereo not drawn) [GSK1307810]", "%Inh": 25}
{"compound": "CN(c1ccc(NC(=O)Nc2cccc(Cl)c2)cc1)c1ccnc(N)n1.Cl", "note": "[GW830707]", "%Inh": 0}
{"compound": "Fc1cc(Cl)ccc1Nc1ccnc2cc(-c3ccc(CN4CCSCC4)o3)ccc12", "note": "[GW560106]", "%Inh": 40}
{"compound": "Cn1cc(-c2ccc3c(c2)CCN3C(=O)Cc2cc(F)cc(F)c2F)c2c(N)ncnc21", "note": "[GSK2634140]", "%Inh": 38}
{"compound": "CCn1cnc2c(NCc3ccccc3)ncnc21", "note": "[SKF-96418]", "%Inh": 0}
{"compound": "COC(=O)Nc1nc2ccc(Oc3ccc(CC(=O)Nc4cc(C(F)(F)F)ccc4F)cc3)cc2[nH]1", "note": "[GW680903]", "%Inh": 44}
{"compound": "Cl.Cl.NCC(NC(=O)c1cc(-c2cccnc2)c(-c2ccnc3[nH]ccc23)s1)c1ccccc1", "note": "(stereo not drawn) [GSK1323434]", "%Inh": 13}
{"compound": "CN(c1ccc(NC(=O)N2CCN(CCCN3CCOCC3)CC2)cc1)c1ccnc(Nc2ccc(CS(C)(=O)=O)cc2)n1.Cl", "note": "[GW830899]", "%Inh": 0}
{"compound": "COc1cccc(-c2nc(-c3ccccc3)[nH]c2-c2ccncc2)c1", "note": "[SB-610250]", "%Inh": 9}
{"compound": "Cl.Cl.NC(CNC(=O)c1cc(Br)c(-c2ccnc3[nH]ccc23)s1)c1ccccc1", "note": "(stereo not drawn) [GSK1322949]", "%Inh": 58}
{"compound": "O=C(Nc1n[nH]c2cc(-c3cccs3)ccc12)C1CC1", "note": "[SB-731284]", "%Inh": 0}
